Assay results taken from PubChem BioAssay AID1159524 (National Center for Advancing Translational Sciences (NCATS), 2015).
Out of some 410,000 compounds screened, about 5,100 (1.2%) were called active. A call without a number means that no potency is given here. Roughly 8% stayed inconclusive and do not appear here. Calls follow the shape of the full dose curve; tested in HEK293T cells. Only a selection was taken, and actives are over-represented in it overall.

experiment: High Throughput Screening for Foot and Mouth Disease Virus Antivirals; settings: FMDV antiviral cell-based qHTS; series mostly up to 57.9 µM; also: read-out not given here; nearly all actives have a fitted effect of over 45% in size
Potency is read from the fitted curve at half-maximal effect.

SMILES	Potency
O=c1c2ccccc2nc2n1C(CSCc1cccc(C(F)(F)F)c1)CS2 (stereo not drawn)	5.62 µM (active)
CCCn1ccc2c(OCC(=O)NCc3ccc(F)cc3)cccc2c1=O	inactive
COCCn1c(=O)c(-c2ccccc2)nc2cnc(N3CCOCC3)nc21	inactive
CCN(CC)CCCC(C)Nc1ccnc2cc(Cl)ccc12 (stereo not drawn)	inactive
CC=CCn1c(SCCCc2ccccc2)nc2c1c(=O)[nH]c(=O)n2C	inactive
COCCN1CCN(C(=O)c2sc3ncnc(NCC4CCCO4)c3c2C)CC1 (stereo not drawn)	inactive
O=c1ccc2c(-c3ccccc3S(=O)(=O)O)c3ccc(O)c(O)c3oc-2c1O	7.08 µM (active)
COc1ccc(-c2ccc(Nc3ccc(S(=O)(=O)N4CCCC4)cc3)nn2)cc1OC	14.1 µM (active)
COc1cccc(CNS(=O)(=O)c2csc(C(N)=O)c2)c1	inactive
CCNc1ccc(C(=O)OCC(=O)N2c3ccccc3NC(=O)C2(C)C)cc1[N+](=O)[O-]	20 µM (active)
Cc1nc2cnc(N3CCNCC3)nc2n(Cc2ccc(F)cc2)c1=O	inactive
COc1ccccc1CCn1c(=O)c(-c2cn(C)c3ccccc23)nc2cncnc21	inactive
CCCOc1ccc(NC(=O)CC2C(=O)N(c3ccccc3)C(=O)N2Cc2ccco2)cc1 (stereo not drawn)	inactive
N#Cc1nc(-c2ccc(OCc3ccccc3)cc2)oc1NCCCN1CCOCC1	39.8 µM (active)
COc1ccc(C)cc1-n1c(-c2ccc(C)cc2)cc2c1CC(C)(C)CC2=O	inactive
CC(=O)c1ccc(F)c(-c2cc(C)cc3c2OC(CNC(=O)Cc2c[nH]c4ccccc24)C3)c1 (stereo not drawn)	inactive
CN1C2CC3CC1C(O3)C2O (stereo not drawn)	inactive
O=C(Nc1ccc2c(c1)nc1n2CCCCC1)c1cc(S(=O)(=O)N2CCOCC2)ccc1Cl	25.1 µM (active)
CNC(=O)N1c2ccccc2C=Cc2ccccc21	inactive
CCCS(=O)(=O)N1CCC(C(=O)NCCc2ccc(OC)c(OC)c2)CC1	inactive
COC(=O)CC1C(C)(C)C(OC(C)=O)C2CC3=C4CC(=O)OC(c5ccoc5)[C@]4(C)CCC3[C@@]1(C)C2=O (stereo partly drawn)	inactive

SMILES	Potency
COc1cccc(CC(=O)Nc2nc(-c3ccc(OC)c(OC)c3)cs2)c1	35.5 µM (active)
CCN(CC(=O)NCCc1ccccc1)S(=O)(=O)c1ccc(C)cc1	inactive
Cc1cnc(CNc2cc(-c3c(C)noc3C)ncn2)cn1	inactive
Cc1ccc2c(C)nc(N3CCCC(C(=O)NC(C)(C)CO)C3)nc2c1 (stereo not drawn)	inactive
CN(Cc1ccco1)c1ncncc1-c1ccoc1	inactive
O=C(Nc1ccccc1)N[C@H]1C[C@H](C(=O)O)Nc2cc(Cl)cc(Cl)c21	inactive
O=c1ccn([C@@H]2O[C@H](COP(=O)(O)OP(=O)(O)OP(=O)(O)O)[C@@H](O)[C@H]2O)c(=O)[nH]1	inactive
CCOC(=O)c1cc(C)nc(S(C)(=O)=O)c1C#N	35.5 µM (active)
Cc1csc(NC(=O)C2CCN(S(=O)(=O)c3ccccc3)CC2)n1	inactive
Cc1nc2cnc(Nc3ccccc3)nc2n(Cc2ccc(F)cc2)c1=O	inactive
COc1ccc(-n2c(=O)c(C)nc3cnc(N4CCOCC4)nc32)cc1	inactive
COc1ccccc1C(=O)N[C@@H]1c2ccccc2C2(CCN(C(=O)c3csnn3)CC2)[C@H]1OC	inactive
O=C(CSCc1cnn(-c2ccccc2)c1-n1cccc1)NCc1ccc(Cl)cc1	inactive
CC1CCCCC1NC(=O)c1cc(=O)[nH]c2ccccc12 (stereo not drawn)	inactive
COc1ccc(CNC(=O)c2ccc(-c3cccnc3)c3ccoc23)cc1OC	22.4 µM (active)
CCc1ccc(-n2c(SCc3cc(=O)n4cc(Br)ccc4n3)nc3[nH]ncc3c2=O)cc1	31.6 µM (active)
CC1CC[C@@]23CCC4(C)[C@@]5(C)CCC6C(C)(C)C(O)CC[C@@]6(C)C5C=C[C@@]4(OC2=O)C3C1C (stereo partly drawn)	inactive
C#Cc1cc(N2CCN(C(=O)c3ccoc3)CC2)n2nc(-c3cccc(Cl)c3)cc2n1	11.2 µM (active)
O=c1c2sccc2nc(SCc2cc(=O)n3ccccc3n2)n1-c1ccc(Br)cc1	inactive
Cn1cnc([N+](=O)[O-])c1Nc1ccccc1O	inactive
CCn1ccnc1C[C@@H]1COc2ccccc2O1	inactive

SMILES	Potency
COc1ccc(CNC(=O)CC2Oc3ccc(C)cc3NC2=O)cc1 (stereo not drawn)	inactive
COc1ccc(CCNC(=O)c2nnc(CS(=O)(=O)c3ccccc3)o2)cc1OC	inactive
CC(=O)N1CCC2(CC1)CCN(c1ccncc1)CC2	inactive
CCn1c(C)c(C)c2cc(C(=O)N3CCN(c4cccc(C)c4C)CC3)ccc21	inactive
N[C@H](C(=O)O)c1ccc(C(=O)O)c(O)c1	inactive
COCCCN1C(=O)c2ccc(C(=O)Nc3ccc(OC)cc3OC)cc2C1=O	inactive
CCN1CCC(O)(/C=C/c2ccc(C)cc2)C(C(=O)/C=C/c2ccc(C)cc2)C1 (stereo not drawn)	28.2 µM (active)
O=C1NS(=O)(=O)c2ccccc21	inactive
CSc1ccc(C2C(C(=O)Nc3ccccc3)=C(C)Nc3nc4ccccc4n32)cc1 (stereo not drawn)	inactive
Cc1cc2ccccc2n1CCNC(=O)c1ccc(F)cc1	inactive
CCc1ccccc1NC(=O)N1CCC2(CC1)Oc1ccccc1C(=O)N2Cc1ccccc1F	inactive
Cc1sc2ncnc(SCC(=O)NC3CCS(=O)(=O)C3)c2c1C (stereo not drawn)	inactive
O=C(O)CCn1cc(/C=C/C(=O)c2ccc(Cl)cc2)c(-c2cccc(Br)c2)n1	25.1 µM (active)
Cc1ccc(C)n1-c1nnc(N2CCC(C(=O)NCc3ccc(F)cc3)CC2)s1	inactive
CC1=C(/C=C/C(C)=C/C=C/C(C)=C/C=C/C=C(C)/C=C/C=C(C)/C=C/C2=C(C)CCCC2(C)C)C(C)(C)CCC1	5.01 µM (active)
COc1ccccc1N1CCN(c2ncnc3onc(-c4cccc(Cl)c4)c23)CC1	inactive
CCOc1ccc(NC(=O)CC2C(=O)N(c3cccc(OC)c3)C(=O)N2C2CCCCC2)cc1 (stereo not drawn)	inactive
COc1ccc2c(c1)c(=Cc1ccc(N(C)C)cc1)c1cc(-c3ccccc3)[n+](C)n12	14.1 µM (active)
COc1ccc(-c2cc(C(=O)Nc3sc4c(c3C(N)=O)CCCC4)no2)cc1	inactive
Cc1ccc(NC(=O)COc2coc(CN3CCc4ccccc4C3)cc2=O)cc1Cl	inactive
O=C(Nc1cc(-c2nc3ccccc3o2)ccc1Cl)c1cc([N+](=O)[O-])ccc1N1CCOCC1	inactive
